HCMV antiviral: qHTS Assay for inhibitors of the human cytomegalovirus (HCMV); 410,000 compounds, 4.5% hits; activity change, negative = inhibition, % at 57.5 µM; HFF cells, HCMV-luciferase reporter, 72 h; hits give low values; in the data active means activity change below about -60%; inconclusive means no clear call, values can overlap the other calls; inactive means above about -39%
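HFF cells seeded 16 h at 37C, treated with compounds, infected with luciferase-reporter HCMV at MOI 1 PFU/cell; luciferase read at 72 h post infection, normalized to buffer-only and Salinomycin controls.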
Pf growth 48h: Primary qHTS for delayed death inhibitors of the malarial parasite plastid, 48 hour incubation; Potency, µM (doses to about 28.7 µM), most hits filed as inhibitors; 310,000 compounds, 5.9% hits; P. falciparum luciferase growth in erythrocytes, 48 h; AID 504832, 2011
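Luciferase-expressing parasites in RBCs, 2% Hct / 0.1% parasitemia final; RPMI 1640 + 0.5% Albumax; 37 C, 5% CO2, one generation; luminescence read-out, lower signal = inhibition.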
Cycloheximide cs: Cycloheximide Counterscreen for Small Molecule Inhibitors of Shiga Toxin; 300,000 compounds, 12% hits; AID 2314, 2010; cell reporter, cycloheximide protein synthesis inhibition counterscreen; max response, %; in the data active means max response mostly above about 13%, no sharp cut-off; inactive means mostly below about 14%; further: read at 38.3 µM for the half of the compounds with a filed dose
Shiga inhibitor: A qHTS for Small Molecule Inhibitors of Shiga Toxin; 290,000 compounds, 9.2% hits; AID 2315, 2010; Vero cells, Shiga toxin protein synthesis inhibition reporter; inhibition, % at 38.7 µM; in the data active means inhibition mostly above about 28%, no sharp cut-off; inactive means mostly below about 43%
HCV inhibitor: qHTS Assay for Inhibitors of Hepatitis C Virus (HCV). Huh7.5.1 HCVcc-Cre infection, luciferase reporter, 44 h. Potency, µM (series often up to 41.8 µM), most hits filed as inhibitors. 340,000 compounds, 3.4% hits. AID 651820, 2012
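Antiviral activity was scored by luciferase reporter output from cells infected with HCVcc-Cre (~0.5 moi) in presence of compound, 44 h infection period, cells seeded 1,000/well 4 h prior.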
Pf growth 96h: Primary qHTS for delayed death inhibitors of the malarial parasite plastid, 96 hour incubation; P. falciparum luciferase reporter growth, 96 h; Potency, µM (doses to about 28.7 µM), hits mostly inhibitors; 320,000 compounds, 6.9% hits
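Two-generation exposure (96 h) targets delayed-death phenotype. Reporter parasites carrying integrated firefly luciferase, in red cells at 2% hematocrit and 0.05% parasitemia final, kept at 37 C, 5% CO2; luminescence loss indicates inhibition.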
Each line names hits and unclear results; the compound was inactive in the other large screens. Most compounds without a hit are left out; they make up all but 21% or so of the library. Unless noted, the call rests on the fitted dose curve; in most records, active means well fitted inhibition curve with a large enough effect; inconclusive means small, poorly fitted or top-dose-only effect, or another doubt; inactive means no such curve, though single readings can be large or run the other way.

Cn1cnc2cc(NC(=O)c3cccs3)ccc21	Cycloheximide cs 41, Shiga inhibitor 69
CCN1C(=O)[C@H]2[C@H]3CN=C(SCC4CC4)N3[C@@](CC)(C(=O)OC)[C@H]2C1=O	HCV inhibitor inconclusive (no result: Pf growth 48h, Cycloheximide cs, Shiga inhibitor, Pf growth 96h)
Cc1ccccc1NC(=S)N(CCN1CCOCC1)Cc1ccccc1F	none
CCC(CO)Oc1cc(NCc2cc(C)cc(C)c2)c2ncn(C(C)C)c2c1 (stereo unspecified)	HCV inhibitor 1.58µM (no result: Pf growth 48h, Cycloheximide cs, Shiga inhibitor, Pf growth 96h)
Cc1cc(C)n2cc(CSc3nncn3C)nc2n1	none
COc1ccc(CNc2ccc3c(c2)nc(C)n3C)cc1OC	Cycloheximide cs 43.7, Shiga inhibitor 58.1
O=C(NCc1cccs1)C1CC1	none
COCCN=c1scc(C)n1/N=C/C1CC2C=CC1C2 (stereo unspecified)	Pf growth 48h inconclusive, Cycloheximide cs 12.7, Pf growth 96h inconclusive
Cc1ccc(C)c(OCc2cc(C(=O)N3CC[C@H](O)C3)no2)c1	Cycloheximide cs 34.4, Shiga inhibitor 92.1
CCCNS(=O)(=O)c1ccc(OCC(=O)N2CCN(Cc3ccc4c(c3)OCO4)CC2)cc1	HCMV antiviral inconclusive, Pf growth 48h inconclusive, HCV inhibitor inconclusive, Pf growth 96h inconclusive
Cc1ccc(NC(=O)c2oc3ccccc3c2NC(=O)C23CC4CC(CC(C4)C2)C3)cc1	none (no result: Pf growth 48h, Cycloheximide cs, Shiga inhibitor, HCV inhibitor, Pf growth 96h)
CCCCn1cnc2cc(NCc3ccncc3)ccc21	none
Cn1cccc1C(=O)N/N=C/c1c(Cl)cccc1Cl	Cycloheximide cs 63, Shiga inhibitor 61 (no result: Pf growth 48h)
Cc1ccc(C2CCN(C(=O)Nc3ccccc3)C2)cc1 (stereo unspecified)	Cycloheximide cs 39, Shiga inhibitor 150, HCV inhibitor inconclusive
O=S(=O)(Nc1cccc(-c2ccc(N3CCCCCC3)nn2)c1)c1ccc(C(F)(F)F)cc1	Cycloheximide cs 31, Shiga inhibitor 41, Pf growth 96h inconclusive
O=[N+]([O-])c1ccc(Sc2cccc3cccnc23)c([N+](=O)[O-])c1	HCMV antiviral -106, Cycloheximide cs 19 (no result: Pf growth 96h)
c1ccc(CCNc2c3c(nc4ncnn24)CCC3)cc1	Pf growth 48h 1.47µM (no result: HCV inhibitor)
CC1C=CC=CC=CC=CC=CC=CC=CC(OC2OC(C)C(O)C(N)C2O)CC2OC(O)(CC(O)CC(O)C(O)CCC(O)CC(O)CC(=O)OC(C)C(C)C1O)CC(O)C2C(=O)O (stereo unspecified)	none (no result: HCMV antiviral, Pf growth 48h, Cycloheximide cs, Shiga inhibitor, Pf growth 96h)
CCC(C)C(=O)OCC1(c2ccc(C)cc2OC(=O)C(C)C)CO1 (stereo unspecified)	HCV inhibitor inconclusive
Cc1cc(N/N=C/c2ccccc2Cl)nc(NCc2ccccc2)n1	Pf growth 48h 1.5µM, Cycloheximide cs 28, HCV inhibitor inconclusive, Pf growth 96h inconclusive
Cc1c(CCC(=O)O)c(=O)oc2cc3occ(-c4ccc(Br)cc4)c3cc12	HCMV antiviral -62.1, Pf growth 48h inconclusive, Pf growth 96h inconclusive
O=C(NCCCc1nc2ccccc2n1Cc1ccccc1F)c1ccco1	none (no result: Pf growth 48h, Cycloheximide cs, Shiga inhibitor, HCV inhibitor, Pf growth 96h)
Nc1c(C(=O)Nc2ccc(F)cc2)sc(=S)n1-c1ccccc1F	HCMV antiviral inconclusive, Cycloheximide cs 29, Shiga inhibitor 60, HCV inhibitor inconclusive
CCC(/C=N/NC(=O)c1ccccc1F)CC	none
O=C(Nc1ccc(Br)cc1)c1ccc(F)c(S(=O)(=O)N2CCCc3ccccc32)c1	HCMV antiviral -99 (no result: Pf growth 48h, Cycloheximide cs, Shiga inhibitor, HCV inhibitor, Pf growth 96h)
O=C(/C=C/c1ccc([N+](=O)[O-])cc1)NCc1cccs1	Cycloheximide cs 38, Shiga inhibitor 13
CCCCN1C[C@H](C)[C@@H](CC(=O)NCc2ccccc2)C1=O	none
CCOC(=O)c1ccc(S(=O)(=O)NNC(=O)COc2ccccc2C)cc1	Pf growth 96h inconclusive
Cc1ccccc1NC(=O)CSc1cn[nH]n1	none
O=C(NNC(=S)Nc1ccc(F)cc1F)c1ccco1	Cycloheximide cs 33
CC(C)Oc1ccc(CNC(=O)c2ccc3c(c2)N(C)CCS3)cc1	Cycloheximide cs 35.1, Shiga inhibitor 53.8
COc1cccc(N/C(N)=N/c2nc(C)cc(=O)[nH]2)c1	none (no result: HCMV antiviral)

Compound activity as filed in PubChem BioAssay.
